# Source: the supplement of paper PMC10037445
# Over roughly 2,900 compounds, “IRF Lucia reporter activity, fold change vs agonist alone” has its median near 0.9; the highest 2% begin near 2.8. The sample as a whole holds a higher share of the highest values than the screen did.
# Assays:
# [1] = system: RAW-Dual; experiment: IRF Lucia reporter activity, fold change vs agonist alone; cytotoxicity flag (confluency mask): cytotoxic (confluency <70% of control); higher = enhanced IRF activity
# Method in brief: (§1)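 Cytotoxic wells were those whose IncuCyte confluency was below 70% of agonist controls in both mask sets. The cells were RAW-Dual macrophages at 50,000 cells/well in DMEM on 384-well plates, dosed with 50 nL of library stock by pin tool, stimulated with a PRR agonist 1 h later, and kept at 37 °C, 5% CO2 for 20 hours. IRF and NF-κB reporter activity, as fold change over agonist-alone wells, came from supernatant read by QuantiLuc luminescence and QuantiBlue absorbance, respectively.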
# [2] = system: RAW-Dual; experiment: IRF Lucia reporter activity, fold change vs agonist alone; higher = enhanced IRF activity; details: library stock concentration (final ~1000-fold dilution): 10 mM, agonist: MPLA (TLR4) […]
# Method in brief: as §1
# [3] = system: RAW-Dual; experiment: IRF Lucia reporter activity, fold change vs agonist alone; cytotoxicity flag (confluency mask): not cytotoxic; higher = enhanced IRF activity
# Method in brief: as §1
# [4] = agonist: 3'3'-cGAMP (STING) 10 ug/mL
# [5] = cytotoxicity flag (confluency mask): cytotoxic (confluency <70% of control)
# [6] = cytotoxicity flag (confluency mask): not cytotoxic
compound,measurement,setting,value
Cc1sc2c(c1C)C(c1ccc(Cl)cc1)=N[C@@H](CC(=O)NCCCCCCCCNC(=O)COc1cccc3c1C(=O)N(C1CCC(=O)NC1=O)C3=O)c1nnc(C)n1-2 (stereo partly specified) (library stock concentration (final ~1000-fold dilution): 10 mM),IRF Lucia reporter activity,[1]; [4],0.189
same,IRF Lucia reporter activity,[1]; agonist: LPS (TLR4) 0.1 ug/mL,0.244
CC(C)(O)c1ccccc1CCC(SCC1(CC(=O)O)CC1)c1cccc(/C=C/c2ccc3ccc(Cl)cc3n2)c1 (stereo unspecified) (library stock concentration (final ~1000-fold dilution): 10 mM),IRF Lucia reporter activity,[1]; [4],0.492
same,IRF Lucia reporter activity,[1]; agonist: LPS (TLR4) 0.1 ug/mL,1.52
CC(C)(O)c1ccccc1CCC(SCC1(CC(=O)O)CC1)c1cccc(/C=C/c2ccc3ccc(Cl)cc3n2)c1 (stereo unspecified),IRF Lucia reporter activity,[2]; [5],0.73
Cc1cccc(/C=N/Nc2cc(N3CCOCC3)nc(OCCc3ccccn3)n2)c1 (library stock concentration (final ~1000-fold dilution): 10 mM),IRF Lucia reporter activity,[3]; [4],0.326
same,IRF Lucia reporter activity,[3]; agonist: LPS (TLR4) 0.1 ug/mL,2.84
CCOC(=O)CCNc1cc(N2CCc3ccccc3CC2)nc(-c2ccccn2)n1.Cl (library stock concentration (final ~1000-fold dilution): 10 mM),IRF Lucia reporter activity,[3]; [4],1.03
same,IRF Lucia reporter activity,[3]; agonist: LPS (TLR4) 0.1 ug/mL,1.04
Cc1cccc(/C=N/Nc2cc(N3CCOCC3)nc(OCCc3ccccn3)n2)c1,IRF Lucia reporter activity,[2]; [6],3.08
CCOC(=O)CCNc1cc(N2CCc3ccccc3CC2)nc(-c2ccccn2)n1.Cl,IRF Lucia reporter activity,[2]; [6],1
CCC(NC(=O)C(C)NC)C(=O)N1CC(O)CC1Cc1c(-c2[nH]c3cc(F)ccc3c2CC2CC(O)CN2C(=O)C(CC)NC(=O)C(C)NC)[nH]c2cc(F)ccc12 (stereo unspecified) (library stock concentration (final ~1000-fold dilution): 10 mM),IRF Lucia reporter activity,[3]; [4],0.626
same,IRF Lucia reporter activity,[3]; agonist: LPS (TLR4) 0.1 ug/mL,0.632
CCC(NC(=O)C(C)NC)C(=O)N1CC(O)CC1Cc1c(-c2[nH]c3cc(F)ccc3c2CC2CC(O)CN2C(=O)C(CC)NC(=O)C(C)NC)[nH]c2cc(F)ccc12 (stereo unspecified),IRF Lucia reporter activity,[2]; [6],0.519
Cc1ccc(CN(CC(O)COc2cccc3[nH]ccc23)C(C)(C)C)cc1 (stereo unspecified) (library stock concentration (final ~1000-fold dilution): 10 mM),IRF Lucia reporter activity,[1]; [4],0.837
same,IRF Lucia reporter activity,[1]; agonist: LPS (TLR4) 0.1 ug/mL,1.9
Cc1cc(C(C)Nc2ccccc2C(=O)O)c2nc(N3CCOCC3)cc(=O)n2c1 (stereo unspecified),IRF Lucia reporter activity,[2]; [6],0.843
Cc1cc(C(C)Nc2ccccc2C(=O)O)c2nc(N3CCOCC3)cc(=O)n2c1 (stereo unspecified) (library stock concentration (final ~1000-fold dilution): 10 mM),IRF Lucia reporter activity,[3]; [4],1
same,IRF Lucia reporter activity,[3]; agonist: LPS (TLR4) 0.1 ug/mL,1.04
CC(O)CO.CCOc1ccc(Cc2cc(C3OC(CO)C(O)C(O)C3O)ccc2Cl)cc1.O (stereo unspecified),IRF Lucia reporter activity,[2]; [6],1.05
CC(O)CO.CCOc1ccc(Cc2cc(C3OC(CO)C(O)C(O)C3O)ccc2Cl)cc1.O (stereo unspecified) (library stock concentration (final ~1000-fold dilution): 10 mM),IRF Lucia reporter activity,[3]; [4],1.07
same,IRF Lucia reporter activity,[3]; agonist: LPS (TLR4) 0.1 ug/mL,1.03
CC(Cn1cnc2c(N)ncnc21)OCP(=O)(O)O (stereo unspecified),IRF Lucia reporter activity,[2]; [6],1.05
CC(Cn1cnc2c(N)ncnc21)OCP(=O)(O)O (stereo unspecified) (library stock concentration (final ~1000-fold dilution): 10 mM),IRF Lucia reporter activity,[3]; [4],1
same,IRF Lucia reporter activity,[3]; agonist: LPS (TLR4) 0.1 ug/mL,1
Nc1ncnc2c1ncn2C(C=O)OC(C=O)CO (stereo unspecified) (library stock concentration (final ~1000-fold dilution): 10 mM),IRF Lucia reporter activity,[3]; [4],0.427
same,IRF Lucia reporter activity,[3]; agonist: LPS (TLR4) 0.1 ug/mL,0.724
CC(C)(C)C(=O)OCOP(=O)(COCCn1cnc2c(N)ncnc21)OCOC(=O)C(C)(C)C (library stock concentration (final ~1000-fold dilution): 10 mM),IRF Lucia reporter activity,[3]; [4],2.04
same,IRF Lucia reporter activity,[3]; agonist: LPS (TLR4) 0.1 ug/mL,2.36
CC(C)(C)C(=O)OCOP(=O)(COCCn1cnc2c(N)ncnc21)OCOC(=O)C(C)(C)C,IRF Lucia reporter activity,[2]; [6],2.95
Cc1ccc(C2OC(CO)C(O)C(O)C2O)cc1Cc1ccc(-c2ccc(F)cc2)s1.Cc1ccc(C2OC(CO)C(O)C(O)C2O)cc1Cc1ccc(-c2ccc(F)cc2)s1.O (stereo unspecified),IRF Lucia reporter activity,[2]; [5],0.0328
Cc1ccc(C2OC(CO)C(O)C(O)C2O)cc1Cc1ccc(-c2ccc(F)cc2)s1.Cc1ccc(C2OC(CO)C(O)C(O)C2O)cc1Cc1ccc(-c2ccc(F)cc2)s1.O (stereo unspecified) (library stock concentration (final ~1000-fold dilution): 10 mM),IRF Lucia reporter activity,[1]; [4],0.0212
same,IRF Lucia reporter activity,[1]; agonist: LPS (TLR4) 0.1 ug/mL,0.026
Cc1cc2c(F)c(Oc3ncnn4cc(OCC(C)OC(=O)C(C)N)c(C)c34)ccc2[nH]1 (stereo unspecified) (library stock concentration (final ~1000-fold dilution): 10 mM),IRF Lucia reporter activity,[1]; [4],0.967
same,IRF Lucia reporter activity,[1]; agonist: LPS (TLR4) 0.1 ug/mL,2.13
Cc1cc2c(F)c(Oc3ncnn4cc(OCC(C)O)c(C)c34)ccc2[nH]1 (stereo unspecified),IRF Lucia reporter activity,[2]; [6],1.93
Cc1cc2c(F)c(Oc3ncnn4cc(OCC(C)O)c(C)c34)ccc2[nH]1 (stereo unspecified) (library stock concentration (final ~1000-fold dilution): 10 mM),IRF Lucia reporter activity,[3]; [4],1.01
same,IRF Lucia reporter activity,[3]; agonist: LPS (TLR4) 0.1 ug/mL,1.75
Cc1cc2c(F)c(Oc3ncnn4cc(OCC(C)OC(=O)C(C)N)c(C)c34)ccc2[nH]1 (stereo unspecified),IRF Lucia reporter activity,[2]; [5],2.88
COc1cc2c(Oc3ccc4[nH]c(C)cc4c3F)ncnc2cc1OCCCN1CCCC1.O=C(O)/C=C\C(=O)O (library stock concentration (final ~1000-fold dilution): 10 mM),IRF Lucia reporter activity,[1]; [4],0.783
same,IRF Lucia reporter activity,[1]; agonist: LPS (TLR4) 0.1 ug/mL,1.92
